The values below come from PMC4336329 (PLoS ONE, 2015).

The whole screen tested about 310,000 compounds, of which about 14,000 (4.5%) showed an effect of 50% or more. Effects have a minus sign here. The list comes from a sample in which strong results are over-represented; it also holds similar structures and randomly drawn compounds.
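Also: peak tail current of the secondary pulse compared with the same well before compound.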

The assay deals with human ether-à-go-go-related gene (hERG) potassium channel (human, UniProt Q12809). The assay can be described thus: primary screen, population patch clamp on CHO cells stably expressing hERG; higher = less effect of the substance.
human ether-à-go-go-related gene (hERG) potassium channel, sequence (Q12809 whole entry, looked up): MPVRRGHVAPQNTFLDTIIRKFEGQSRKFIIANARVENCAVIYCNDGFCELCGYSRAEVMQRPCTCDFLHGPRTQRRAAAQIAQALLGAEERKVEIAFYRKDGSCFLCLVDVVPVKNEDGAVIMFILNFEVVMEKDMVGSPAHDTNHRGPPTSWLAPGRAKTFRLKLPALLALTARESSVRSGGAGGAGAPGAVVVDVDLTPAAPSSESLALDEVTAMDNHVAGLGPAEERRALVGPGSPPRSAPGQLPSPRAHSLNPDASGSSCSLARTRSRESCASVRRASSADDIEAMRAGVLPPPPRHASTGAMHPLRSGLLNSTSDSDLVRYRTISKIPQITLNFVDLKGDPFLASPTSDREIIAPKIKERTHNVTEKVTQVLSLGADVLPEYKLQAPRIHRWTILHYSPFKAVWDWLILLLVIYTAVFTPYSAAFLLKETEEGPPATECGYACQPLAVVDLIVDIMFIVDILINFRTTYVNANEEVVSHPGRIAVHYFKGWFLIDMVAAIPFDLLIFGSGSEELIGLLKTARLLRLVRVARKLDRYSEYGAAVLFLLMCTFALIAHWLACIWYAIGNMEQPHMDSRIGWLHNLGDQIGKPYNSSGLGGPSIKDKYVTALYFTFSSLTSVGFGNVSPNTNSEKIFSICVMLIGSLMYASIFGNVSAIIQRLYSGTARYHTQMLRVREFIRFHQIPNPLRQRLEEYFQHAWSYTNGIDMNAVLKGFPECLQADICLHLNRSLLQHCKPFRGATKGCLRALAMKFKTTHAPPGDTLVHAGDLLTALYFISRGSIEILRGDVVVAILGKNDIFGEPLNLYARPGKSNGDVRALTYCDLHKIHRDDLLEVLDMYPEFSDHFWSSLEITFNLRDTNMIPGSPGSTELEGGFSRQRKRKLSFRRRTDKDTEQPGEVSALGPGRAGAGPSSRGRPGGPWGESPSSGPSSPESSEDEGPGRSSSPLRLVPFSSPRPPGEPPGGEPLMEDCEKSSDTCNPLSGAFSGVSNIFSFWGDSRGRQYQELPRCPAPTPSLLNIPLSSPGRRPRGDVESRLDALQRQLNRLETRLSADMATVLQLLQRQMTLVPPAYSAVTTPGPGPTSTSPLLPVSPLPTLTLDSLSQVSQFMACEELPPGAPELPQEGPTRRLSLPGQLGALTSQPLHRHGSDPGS
As for `CN1CCN(c2nc(N3CCN(CCO)CC3)nc3ccccc23)CC1.Cl`, the “hERG current change (%, negative = inhibition) at 10uM” value is recorded as 7.33%.
With `CN(C)S(=O)(=O)n1cc(/C=C(\NC(=O)c2ccccc2Cl)C(=O)N2CCOCC2)c2ccccc21` the figure was -7.07%; with `O=c1c2ccccc2nnn1Cc1ccc(Br)cc1`, 8.66%; with `Cc1ccc(-c2nn(C)c(=O)c3ccccc23)cc1S(=O)(=O)NCCN(C)C`, 4.35%.
Take `CCn1c(=O)c(C(=O)CN2CC(C)OC(C)C2)c(N)n(Cc2ccccc2)c1=O` (centres unmarked): the “hERG current change (%, negative = inhibition) at 10uM” value is -32.6%.
Regarding `CCOc1ccc(CCNC(=O)/C=C/c2ccco2)cc1OCC`, the “hERG current change (%, negative = inhibition) at 10uM” value was -70%.
With `O=C(COc1ccc2c3c(c(=O)oc2c1)CCC3)Nc1ccc(CCO)cc1`, the “hERG current change (%, negative = inhibition) at 10uM” value is reported as 21.2%.
Turning to `O=C(c1cc(-c2ccncc2)nc2ccccc12)N1CCN(c2ccccn2)CC1`, the “hERG current change (%, negative = inhibition) at 10uM” value is -63.5%.
On to `CCCCN(C1CCS(=O)(=O)C1)S(=O)(=O)c1cccs1` (centres unmarked), for which the “hERG current change (%, negative = inhibition) at 10uM” value is -7.11%.
With `O=C(O)c1ccc(NS(=O)(=O)c2cccc(C(=O)Nc3ccc([N+](=O)[O-])cc3)c2)cc1` the figure was 18.8%; with `COc1ccc2nc(N3CCCC(C(=O)NCCCN4C(C)CCCC4C)C3)sc2c1` (centres unmarked), -34.1%.
Consider `CCCCNCCCOc1ccc(C)cc1Br.O=C(O)C(=O)O`, for which the “hERG current change (%, negative = inhibition) at 10uM” value is -35%.
For `CC1=NN(C(=O)Cc2ccc(C)cc2)C(O)(c2cccnc2)C1` (centres unmarked) the value was 10.1%.
`CN(Cc1ccccc1)S(=O)(=O)c1ccc(Cl)c(C(=O)O)c1`: the “hERG current change (%, negative = inhibition) at 10uM” value was 9.33%.
Consider `CC(C)(C)c1ccc(/C=N/Nc2nncn2N)cc1`, for which the “hERG current change (%, negative = inhibition) at 10uM” value worked out at -21.5%.
With `CC1CCCN(CCSc2ccc(Cl)cc2)C1.O=C(O)C(=O)O` (centres unmarked), the “hERG current change (%, negative = inhibition) at 10uM” value is given as -41.3%.
With `N/C(Cc1ccc([N+](=O)[O-])cc1)=N\OC(=O)COc1ccccc1Cl`, the “hERG current change (%, negative = inhibition) at 10uM” value was determined as -21.2%.
Regarding `Cc1ccc(S(=O)CCNC(=O)Cc2ccc(Cl)cc2)cc1` (centres unmarked), the “hERG current change (%, negative = inhibition) at 10uM” value came to -8.83%.
For `O=C(/C=C/c1ccc(NC(=O)c2ccccc2-c2ccccc2C(=O)O)cc1)c1ccccc1`, the “hERG current change (%, negative = inhibition) at 10uM” value was 25.7%.
On to `COc1ccc(-c2noc(CN(C(=O)c3cccs3)C(C)C)n2)cc1`, for which the “hERG current change (%, negative = inhibition) at 10uM” value was -28.6%.
For the compound `Cc1sc2nc(SC3CCOC3=O)n(Cc3ccccc3)c(=O)c2c1C` (centres unmarked), the “hERG current change (%, negative = inhibition) at 10uM” value is on record as -9.22%.
With `Cc1cccc(NC(=O)COC(=O)CCCC2=NS(=O)(=O)c3ccccc3N2)c1` the figure was 10.7%; with `CCn1cc(CN2CCC(n3nccc3NC(=O)CCOc3ccccc3)CC2)c(C)n1`, 7.84%.
For `O=C(NNc1nc2c(F)cc(F)cc2s1)c1ccccc1`, the “hERG current change (%, negative = inhibition) at 10uM” value was 8.87%.
Take `CCOC(=O)C1(CCc2ccccc2)CCN(C(=O)c2cc(C)nc(C)n2)CC1`: the “hERG current change (%, negative = inhibition) at 10uM” value is given as -11%.
Regarding `Cc1ccc(S(=O)(=O)c2cc3c(=O)n4ccccc4nc3n(CCc3ccccc3)c2=N)cc1`, the “hERG current change (%, negative = inhibition) at 10uM” value is listed as 5.39%.
Regarding `COC(=O)C1=C(C(=O)OC)[C@@H]2N(Cc3ccccc3)c3ccccc3[C@@]23C[C@@H](CO)N(C(=O)NC2CCCC2)C3=N1`, the “hERG current change (%, negative = inhibition) at 10uM” value was -9.18%.
Consider `COc1ccc(Br)cc1CN1CCN(Cc2c[nH]c3ccccc23)CC1.O=C(O)C(=O)O`, for which the “hERG current change (%, negative = inhibition) at 10uM” value is given as -29.2%.
In the case of `COC(=O)c1c(NC(=O)Cc2ccccc2)sc2c1CC(C)(C)NC2(C)C`, the “hERG current change (%, negative = inhibition) at 10uM” value was -11.1%.
With `Cc1onc(-c2ccccc2)c1C(=O)c1ccccc1` the figure was 3.87%; with `Cl.O=C(CCN1CCOCC1)c1ccc(Br)cc1`, 25.2%.
For `CCCS(=O)(=O)Nc1cccc(-c2cn3c(n2)SCC3)c1` the value was -14.1%; for `Cn1c(SCC2CCCO2)nnc1-c1ccc([N+](=O)[O-])cc1` (centres unmarked), -63.8%.
Turning to `CN(C)CCCOc1ccc2c(c1)Sc1ccccc1CC2=O.Cl`, the “hERG current change (%, negative = inhibition) at 10uM” value was -74.3%.
For `Br.C1=C(c2ccco2)N2CCN=C2S1` the value was 1.91%; for `O=C(Nc1ccc(-n2ccnc2P(=O)(O)c2ccccc2)cc1)c1ccccc1Br`, -14.9%.
For `CCOc1ccccc1N1CCN(CC(O)COc2ccc3c(C)cc(=O)oc3c2)CC1` (centres unmarked) the value was -53.1%; for `COc1cccc(N2CCN(C(=S)Nc3ccc(F)cc3)CC2)c1`, 16.1%; for `Cc1c(C(=O)N2CCN(c3ccc([N+](=O)[O-])cc3)CC2)oc2ccccc12`, -72.8%.
`CCOc1cc(N2CCOCC2)c(OCC)cc1NC(=O)CN1CCCC1`: the “hERG current change (%, negative = inhibition) at 10uM” value came to 6.63%.
As to `CCOC(=O)c1[nH]c2ccccc2c1NC(=O)COC`, the “hERG current change (%, negative = inhibition) at 10uM” value is reported as -4.53%.
For the compound `O=C(COC(=O)c1ccccc1C(=O)N1CCN(c2ccccc2)CC1)Nc1ccccc1`, the “hERG current change (%, negative = inhibition) at 10uM” value is recorded as -25.8%.
In the case of `Cc1cccc(C)c1NC(=O)C(c1cccs1)N(Cc1ccco1)C(=O)Cn1nnc2ccccc21` (centres unmarked), the “hERG current change (%, negative = inhibition) at 10uM” value was 14.4%.
With `ON1C2CCCCC2N(O)C1c1ccccc1` (centres unmarked) the figure was 13.2%; with `O=[N+]([O-])c1cccc(S(=O)(=O)NCc2ccncc2)c1`, 19.4%; with `CCS(=O)(=O)CCSC(=N)N.Cl`, -53.3%.
For the compound `CC(=O)OC1CC2(C)C(=O)CCC2C2CCc3cc(O)ccc3C12` (centres unmarked), the “hERG current change (%, negative = inhibition) at 10uM” value is 1.59%.
As to `CC(Cc1ccccc1)NC(=O)c1cc([N+](=O)[O-])ccc1Cl` (centres unmarked), the “hERG current change (%, negative = inhibition) at 10uM” value is reported as -4.69%.
With `C=CCN1C(=O)/C(=C\C=C2\N(C)c3ccccc3C2(C)C)SC1=S`, the “hERG current change (%, negative = inhibition) at 10uM” value is listed as 10.7%.
In the case of `COc1cc2nc(CN3CCN(S(=O)(=O)c4c(F)cccc4F)CC3)[nH]c(=O)c2cc1OC`, the “hERG current change (%, negative = inhibition) at 10uM” value is reported as -33.4%.
For the compound `O=C(c1cccc([N+](=O)[O-])c1)c1ccc2c(c1)OCCOCCOCCOCCO2`, the “hERG current change (%, negative = inhibition) at 10uM” value is -69.8%.
Regarding `CN(C)CCCNC(=O)c1cc(C(=O)c2ccccc2F)c[nH]1`, the “hERG current change (%, negative = inhibition) at 10uM” value is given as 1.23%.
For `O=C(CCN1CCN(c2ccccc2)CC1)Nc1ccc(Cl)cc1` the value was -17.9%.
